Of roughly 8,800 targets only a part is listed; those with a hit were picked by preference. About 0.5% of all pairs of compound and target were hits. A number with no mark means an inactive call.
The targets below were run with C[C@@H](Oc1cc(-c2cnn(C3CCNCC3)c2)cnc1N)c1c(Cl)ccc(F)c1Cl [crizotinib] (assay: log2 fold change, soluble protein after heating vs DMSO (PISA); higher = thermal stabilisation; K562 lysate, 10 uM; active = over 0.2 and 3.5 SD of the protein, either way, in both replicates (recomputed)).
Summary of the method: (§1)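 To prepare the extract, K562 pellets were dounce-homogenised in PBS pH 7.4 with 1 mM MgCl2, giving crude material at 1 mg/mL protein. This was treated with 10 μM compound for 30 min, then heated in aliquots for 3 min over 48°C-58°C before pooling and addition of NP-40 to 0.5% at 4°C. Centrifugation at 21,000xg for 90 min left soluble protein in the supernatant, which TMTpro 16plex LC-MS/MS quantified with equalised channel sums. Results are log-two fold changes in thermal stability compared with solvent controls, from duplicates.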

Sequence of UniProt O43427 (O43427 whole entry, looked up): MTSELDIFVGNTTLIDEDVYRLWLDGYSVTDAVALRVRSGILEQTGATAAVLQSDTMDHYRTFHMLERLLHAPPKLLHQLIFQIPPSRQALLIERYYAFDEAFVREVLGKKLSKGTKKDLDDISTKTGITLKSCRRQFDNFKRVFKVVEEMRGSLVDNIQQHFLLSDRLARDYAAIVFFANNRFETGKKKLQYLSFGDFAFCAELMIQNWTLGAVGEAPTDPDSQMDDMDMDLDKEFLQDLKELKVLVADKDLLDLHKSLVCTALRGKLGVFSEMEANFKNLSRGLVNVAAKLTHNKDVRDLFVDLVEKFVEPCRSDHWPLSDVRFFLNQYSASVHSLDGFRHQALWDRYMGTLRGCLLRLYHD
Sequence of UniProt P54852 (P54852 whole entry, looked up): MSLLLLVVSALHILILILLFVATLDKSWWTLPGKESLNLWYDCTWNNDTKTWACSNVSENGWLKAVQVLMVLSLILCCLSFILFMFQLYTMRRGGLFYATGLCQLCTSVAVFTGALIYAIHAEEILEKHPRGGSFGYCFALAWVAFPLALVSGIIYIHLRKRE
Sequence of UniProt Q96L91 (Q96L91 whole entry, looked up): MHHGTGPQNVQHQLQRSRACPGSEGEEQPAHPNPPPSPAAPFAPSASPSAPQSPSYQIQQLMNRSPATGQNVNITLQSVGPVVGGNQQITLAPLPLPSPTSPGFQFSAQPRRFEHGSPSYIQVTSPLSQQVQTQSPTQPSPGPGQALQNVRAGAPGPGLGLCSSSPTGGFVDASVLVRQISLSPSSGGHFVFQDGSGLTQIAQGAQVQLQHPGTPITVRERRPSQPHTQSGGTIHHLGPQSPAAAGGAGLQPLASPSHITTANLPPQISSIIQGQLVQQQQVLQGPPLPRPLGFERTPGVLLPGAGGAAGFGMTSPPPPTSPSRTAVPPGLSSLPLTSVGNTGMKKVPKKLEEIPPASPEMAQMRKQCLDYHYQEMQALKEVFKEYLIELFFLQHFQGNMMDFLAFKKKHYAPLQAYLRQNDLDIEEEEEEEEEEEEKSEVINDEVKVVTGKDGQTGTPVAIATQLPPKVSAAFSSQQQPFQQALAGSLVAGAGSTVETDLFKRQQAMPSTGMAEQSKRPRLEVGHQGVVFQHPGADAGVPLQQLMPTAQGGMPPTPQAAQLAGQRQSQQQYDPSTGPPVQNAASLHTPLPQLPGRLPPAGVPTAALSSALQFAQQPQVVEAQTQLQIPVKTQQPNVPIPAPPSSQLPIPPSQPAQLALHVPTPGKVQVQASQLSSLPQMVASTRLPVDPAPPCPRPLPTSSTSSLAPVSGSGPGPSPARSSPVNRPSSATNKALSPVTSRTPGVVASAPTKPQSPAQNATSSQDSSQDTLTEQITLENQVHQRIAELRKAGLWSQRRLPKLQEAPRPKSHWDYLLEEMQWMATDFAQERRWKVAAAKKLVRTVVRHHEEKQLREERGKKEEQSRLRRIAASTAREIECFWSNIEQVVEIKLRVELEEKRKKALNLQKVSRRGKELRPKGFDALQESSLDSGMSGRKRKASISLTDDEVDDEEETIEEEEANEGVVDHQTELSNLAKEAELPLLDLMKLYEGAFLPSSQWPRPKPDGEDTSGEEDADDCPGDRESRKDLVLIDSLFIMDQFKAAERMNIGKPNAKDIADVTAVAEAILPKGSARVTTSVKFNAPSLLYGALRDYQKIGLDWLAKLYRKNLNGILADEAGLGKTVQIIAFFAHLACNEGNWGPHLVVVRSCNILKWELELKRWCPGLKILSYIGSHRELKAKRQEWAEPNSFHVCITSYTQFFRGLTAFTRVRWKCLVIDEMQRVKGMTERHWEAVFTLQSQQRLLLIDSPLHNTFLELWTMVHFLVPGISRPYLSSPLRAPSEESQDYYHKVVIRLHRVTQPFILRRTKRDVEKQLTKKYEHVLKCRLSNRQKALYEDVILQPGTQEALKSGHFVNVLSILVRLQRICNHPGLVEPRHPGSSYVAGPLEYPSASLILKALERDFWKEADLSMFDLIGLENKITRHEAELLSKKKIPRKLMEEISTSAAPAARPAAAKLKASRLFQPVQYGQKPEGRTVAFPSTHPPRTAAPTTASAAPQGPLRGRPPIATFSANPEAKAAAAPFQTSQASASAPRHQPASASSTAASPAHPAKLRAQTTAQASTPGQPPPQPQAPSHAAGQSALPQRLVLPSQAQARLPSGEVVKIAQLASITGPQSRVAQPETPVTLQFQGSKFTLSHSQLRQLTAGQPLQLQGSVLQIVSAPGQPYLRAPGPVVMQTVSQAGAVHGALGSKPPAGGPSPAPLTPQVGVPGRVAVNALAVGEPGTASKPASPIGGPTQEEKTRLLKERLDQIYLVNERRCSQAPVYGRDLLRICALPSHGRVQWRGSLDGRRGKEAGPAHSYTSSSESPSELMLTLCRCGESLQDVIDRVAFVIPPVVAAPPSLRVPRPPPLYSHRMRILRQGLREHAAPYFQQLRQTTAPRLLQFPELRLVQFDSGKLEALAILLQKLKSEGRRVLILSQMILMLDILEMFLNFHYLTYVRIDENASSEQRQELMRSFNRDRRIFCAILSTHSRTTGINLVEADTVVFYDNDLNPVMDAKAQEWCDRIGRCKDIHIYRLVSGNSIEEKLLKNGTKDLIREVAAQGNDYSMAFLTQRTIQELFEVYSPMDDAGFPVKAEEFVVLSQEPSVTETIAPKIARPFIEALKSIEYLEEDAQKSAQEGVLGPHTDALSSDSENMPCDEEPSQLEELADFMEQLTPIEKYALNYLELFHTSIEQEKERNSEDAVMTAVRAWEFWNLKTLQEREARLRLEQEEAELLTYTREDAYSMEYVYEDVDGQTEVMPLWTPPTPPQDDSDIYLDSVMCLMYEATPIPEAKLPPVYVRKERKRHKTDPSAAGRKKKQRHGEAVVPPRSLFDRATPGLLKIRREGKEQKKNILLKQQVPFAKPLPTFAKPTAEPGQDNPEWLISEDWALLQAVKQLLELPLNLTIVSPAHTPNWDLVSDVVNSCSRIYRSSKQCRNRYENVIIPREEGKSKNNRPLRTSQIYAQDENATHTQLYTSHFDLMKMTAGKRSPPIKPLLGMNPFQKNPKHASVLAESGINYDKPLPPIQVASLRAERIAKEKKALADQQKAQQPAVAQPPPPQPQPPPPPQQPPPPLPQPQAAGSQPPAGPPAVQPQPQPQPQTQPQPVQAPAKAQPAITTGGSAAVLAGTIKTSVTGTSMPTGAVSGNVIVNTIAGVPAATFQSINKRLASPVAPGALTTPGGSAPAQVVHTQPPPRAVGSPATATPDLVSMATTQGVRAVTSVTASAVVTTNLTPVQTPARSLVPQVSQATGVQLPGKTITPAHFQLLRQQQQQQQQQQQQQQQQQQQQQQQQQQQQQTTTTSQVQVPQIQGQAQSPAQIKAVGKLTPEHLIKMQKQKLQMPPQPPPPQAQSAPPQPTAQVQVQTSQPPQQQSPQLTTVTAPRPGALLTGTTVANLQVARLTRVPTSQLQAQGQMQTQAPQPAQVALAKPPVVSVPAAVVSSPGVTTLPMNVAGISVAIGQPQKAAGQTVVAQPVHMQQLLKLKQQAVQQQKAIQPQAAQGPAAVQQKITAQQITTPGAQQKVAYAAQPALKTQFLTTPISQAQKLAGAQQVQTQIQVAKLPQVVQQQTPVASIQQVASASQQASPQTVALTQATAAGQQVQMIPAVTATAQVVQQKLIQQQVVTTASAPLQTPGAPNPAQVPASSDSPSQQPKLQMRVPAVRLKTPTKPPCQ
Sequence of UniProt Q06210 (Q06210 whole entry, looked up): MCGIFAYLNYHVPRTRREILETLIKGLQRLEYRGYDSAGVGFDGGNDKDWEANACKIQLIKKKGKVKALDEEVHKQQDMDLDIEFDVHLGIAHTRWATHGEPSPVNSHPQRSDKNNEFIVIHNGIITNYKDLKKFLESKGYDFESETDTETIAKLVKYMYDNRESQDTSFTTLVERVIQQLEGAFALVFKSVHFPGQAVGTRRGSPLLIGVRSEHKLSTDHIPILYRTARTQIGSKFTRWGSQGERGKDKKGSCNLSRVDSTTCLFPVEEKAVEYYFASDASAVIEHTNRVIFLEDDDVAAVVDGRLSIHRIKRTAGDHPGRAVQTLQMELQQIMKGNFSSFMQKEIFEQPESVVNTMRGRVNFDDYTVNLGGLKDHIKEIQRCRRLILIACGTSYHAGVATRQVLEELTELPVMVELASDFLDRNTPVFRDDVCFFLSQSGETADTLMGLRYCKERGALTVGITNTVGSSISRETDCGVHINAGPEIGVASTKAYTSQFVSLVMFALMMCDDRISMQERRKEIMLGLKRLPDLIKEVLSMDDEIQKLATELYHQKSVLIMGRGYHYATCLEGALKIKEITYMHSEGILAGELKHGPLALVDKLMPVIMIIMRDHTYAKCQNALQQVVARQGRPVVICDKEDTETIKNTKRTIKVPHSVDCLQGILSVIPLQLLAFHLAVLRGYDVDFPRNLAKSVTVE
Sequence of UniProt Q96G46 (Q96G46 whole entry, looked up): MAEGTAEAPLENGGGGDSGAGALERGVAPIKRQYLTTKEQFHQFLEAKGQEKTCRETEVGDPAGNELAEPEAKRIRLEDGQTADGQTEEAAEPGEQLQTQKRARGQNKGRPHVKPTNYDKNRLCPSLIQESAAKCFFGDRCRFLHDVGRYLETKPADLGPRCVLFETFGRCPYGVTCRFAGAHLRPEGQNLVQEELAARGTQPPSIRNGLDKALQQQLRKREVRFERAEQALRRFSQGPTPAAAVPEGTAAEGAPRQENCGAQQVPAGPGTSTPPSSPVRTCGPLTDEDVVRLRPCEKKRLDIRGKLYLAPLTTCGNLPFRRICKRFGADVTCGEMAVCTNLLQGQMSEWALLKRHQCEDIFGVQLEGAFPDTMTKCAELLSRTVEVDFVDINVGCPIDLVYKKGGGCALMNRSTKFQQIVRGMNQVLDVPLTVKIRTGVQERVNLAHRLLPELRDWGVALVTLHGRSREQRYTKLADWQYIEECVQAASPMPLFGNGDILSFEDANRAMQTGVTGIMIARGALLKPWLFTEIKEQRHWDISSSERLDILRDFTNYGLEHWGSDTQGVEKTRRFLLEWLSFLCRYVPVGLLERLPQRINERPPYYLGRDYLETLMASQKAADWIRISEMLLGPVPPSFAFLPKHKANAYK

Target	log2 fold change
FARSA (UniProt Q9Y285)	-0.05
FECH isoform 2 (UniProt P22830)	0.027
EBP (UniProt Q15125)	0.07
EP300 (UniProt Q09472)	0.047
EP400 isoform 5 (UniProt Q96L91)	-0.04
ESRRA (UniProt P11474)	-0.025
DUS2 (UniProt Q9NX74)	0.041
GCLM (UniProt P48507)	0.018
GGT7 (UniProt Q9UJ14)	0.01
EMP3 (UniProt P54852)	-0.002
FANCI (UniProt Q9NVI1)	-0.09
FAM118B (UniProt Q9BPY3)	-0.093
GFPT1 (UniProt Q06210)	-0.033
FKBP1A (UniProt P62942)	0.005
EDARADD (UniProt Q8WWZ3)	0.027
FIBP (UniProt O43427)	-0.08
EHD2 (UniProt Q9NZN4)	-0.033
FADS1, A0A0A0MR51	-0.003

Target	log2 fold change
GALNT2 (UniProt Q10471)	0.009
FASTKD5 (UniProt Q7L8L6)	-0.075
FBLL1 (UniProt A6NHQ2)	-0.041
DTWD1 (UniProt Q8N5C7)	0
GGA2 (UniProt Q9UJY4)	-0.029
FYB1 isoform 3 (UniProt O15117)	-0.082
DYRK1A (UniProt Q13627)	0.018
DUS3L (UniProt Q96G46)	-0.027
ERI1 (UniProt Q8IV48)	-0.017
FBXO9 (UniProt Q9UK97)	-0.023
ERBIN isoform 8 (UniProt Q96RT1)	-0.026
ENY2 (UniProt Q9NPA8)	0.031
EEF1AKNMT (UniProt Q8N6R0)	-0.123
EEF1A1, A0A087WVQ9	-0.02
ETHE1 (UniProt O95571)	-0.022
FBXO22 (UniProt Q8NEZ5)	-0.035
FASTKD2 (UniProt Q9NYY8)	-0.032
FBXO30 (UniProt Q8TB52)	-0.013

Each target was assayed with C[C@H](C1=CC=C(C=C1)C(=O)NC2=C3C=CNC3=NC=C2)N in the same assay as above.
Summary of the method: as §1

Target	log2 fold change
FARSA (UniProt Q9Y285)	-0.003
FECH isoform 2 (UniProt P22830)	-0.12
EBP (UniProt Q15125)	-0.269 (active)
EP300 (UniProt Q09472)	-0.101
EP400 isoform 5 (UniProt Q96L91)	-0.018
ESRRA (UniProt P11474)	0.444 (active)
DUS2 (UniProt Q9NX74)	-0.032
GCLM (UniProt P48507)	-0.009
GGT7 (UniProt Q9UJ14)	0.068
EMP3 (UniProt P54852)	-0.763 (active)
FANCI (UniProt Q9NVI1)	0.06
FAM118B (UniProt Q9BPY3)	-0.022
GFPT1 (UniProt Q06210)	0.009
FKBP1A (UniProt P62942)	-0.814 (active)
EDARADD (UniProt Q8WWZ3)	-0.049
FIBP (UniProt O43427)	0.003
EHD2 (UniProt Q9NZN4)	0.004
FADS1, A0A0A0MR51	-0.024

Target	log2 fold change
GALNT2 (UniProt Q10471)	-0.074
FASTKD5 (UniProt Q7L8L6)	0.089
FBLL1 (UniProt A6NHQ2)	-0.277 (active)
DTWD1 (UniProt Q8N5C7)	0.015
GGA2 (UniProt Q9UJY4)	0.023
FYB1 isoform 3 (UniProt O15117)	0.147
DYRK1A (UniProt Q13627)	0.055
DUS3L (UniProt Q96G46)	0.202
ERI1 (UniProt Q8IV48)	0.047
FBXO9 (UniProt Q9UK97)	0.08
ERBIN isoform 8 (UniProt Q96RT1)	-0.056
ENY2 (UniProt Q9NPA8)	0.726 (active)
EEF1AKNMT (UniProt Q8N6R0)	0.017
EEF1A1, A0A087WVQ9	0.07
ETHE1 (UniProt O95571)	-0.034
FBXO22 (UniProt Q8NEZ5)	0.035
FASTKD2 (UniProt Q9NYY8)	-0.067
FBXO30 (UniProt Q8TB52)	0.187
